From the supplement of paper PMC6555819

System: VDR:RXRa (NR concentration 270 nM, RXRa partner concentration 90 nM)
Experiment: PBM binding z-score (relative to random genomic background probes); higher = stronger binding; sequences stand for … in GC…GCGATTGACAGCGTAGAATGAAGG
Description: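 Protein-binding microarray (Agilent 4x180K custom design, double-stranded 60-nt probes: 5' GC cap, 34-nt variable region, 24-nt constant primer region; full probe sequence given). Purified or IVT nuclear receptor:RXRα heterodimers (3:1 NR:RXRα, mostly 270:90 nM) or homodimers were incubated for 1 h in PBS with 2% milk and no ligand, then detected with Alexa488 antibodies. Fluorescence from o1-orientation probes (~5 replicates averaged) was converted to z-scores against 500 random hg19 background probes. Variable regions are seed direct-repeat (DR0–DR5) sites, all their single-nucleotide variants and half-site ablations.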

Sequence	PBM binding z-score
CCTACTGTGCCAAAAAGGTCATTGATGCCGATAA	4.92
ACAGACAGGTGATGAAGGTAAATCAGGCTATCAT	0.133
TGAATGAGGTTAAAGATCAGGAAACGTGGCGTCG	1.95
CCGAGTAGGTTATGCGGCATTCAGGCAACGGTGA	-0.251
CCTAGTTGGTCAAGGTCATACACGCTATAGGTAC	4.33
ACTATTAGTTGACTTAGGGCTACCGATACGACGC	-0.0525
GCTAGTAGATCAAGGTTAAGAAAGACTAAGCTAA	-0.00199
AGAACGAGAGCACGCTGAGTTGATAGCAGAGTAG	-0.462
CCTAGTTTGTCAGGAGGTCACACACCGGATATGA	4.19
CATACAGGGTCAGCTATGCCAGAGTAGGGACGGC	2.78
ACTCTTAGTTGACTTAGGGCAACCGATACGACGC	0.416
ATCGATAGGTCGAGGTGAGTATAGAGAAAGGGAA	0.414
CGTCCAAGGTCAATCCTAGGTCAGTGAAAGCATT	4.96
CCTACTGGGTCATCAGGTCATTGATATCAACGTT	4.24
CCTTACCGGTCACGAGGTTATAGCACGACGAGCG	2.17
TAGCCTCGGTCATGCGGGCCAGTATAGTGTCGGC	-0.284
CGAACTAGGTCATCCAGGACAGTGAGTACATTGA	5.02
TTACCCAGGTGAAGGTCGTTGATCCCTCTGTAGA	1.05
CCAGACAGGTGATAGGTAACTCAGTCTGGTACGC	-0.0769
CAAACTAGGTCAAAGGTTAAAGTCGAGCCAACCA	4.87

Sequence	PBM binding z-score
CCTCGGAGGATAGAAGGTCAGAGCTGTCCGCTTT	0.755
CGAACGAGGGCATAAGTTGATAGCAAATGCCGAT	0.652
ACAGACAGGTGAAGAAGGTAACTCAGGCTATCAT	0.439
GCTTACGGTTCAAAGGTTATAGCATGAATAGAAT	4.41
CGCCCAAGGTCAAAGGTCAGTGAAGAGATGACGG	6.61
CCGACTGGGGCAAACGTTACCATACTCAGTACGA	-0.23
GTACCAAGGTGAATGGGTCGTTGATGAGTAGGCG	1.06
CGTCGAAGGTCAAGGTCAGTGAAAGAGACTCGAA	4.25
ATCTCTAGGTAAAAGTTCAATGAATCCCGAGGAT	2.25
GCAGACAGGTGAAACGCAGGTAACTGAGGGTGGC	-0.361
ACTCGGAGGACAAAGGTCAGTGCTACGCCAGTGA	2.82
GTACCAAGGTGAATAGGTCATTGATGAGTAGGCG	2.24
ATCTCTAGGTGAAGTTCAGTGAAAGATCGATAGA	0.563
ACTTACGGGTCAACGAGGTTATAGCCCGCGTATA	7.59
GCTAGTTGGTCTGTAAAAGGTCACACACCGGTCG	3.94
CCTACTGGGCCAAAAAGGTCCTTGATGCCGATAA	-0.189
GCGACTGGGGCAAGGCAGGTTACCATAAGGTTGG	-0.166
CGAACTAGGTCTAGGACAGTGAATCTCCGCACGC	-0.692
ATCGAAAGGTCGACGTGGTGAGTATACACCGTTT	2.73
GATACATGGTCAGCTAGAGGCCAGAGTATGGAAA	-0.32
